Experimental data published in ChEMBL document CHEMBL3988442, “University of Dundee, Small-Polar-MMV Screening Library” (2021).
Out of some 48,000 compounds screened, about 13,000 (27%) showed an effect of 50% or more. This is one part of the list.

These compounds were tested on Wolbachia pipientis (assay: Anti-Wolbachia Cell-Based Screen). Settings: 5 µM.
Type: functional
Design: scale not given: in the data most compounds retested in dose-response had high values
With `Cc1cccc(Cc2nc3c([nH]2)CCCNC3=O)c1` the “Percent Effect” value was -1.705%.
For `Cc1cc(C)n(CC2CCCN2C(=O)CCCc2ccccn2)n1` (configuration not stated), the “Percent Effect” value was -3.027%.
In the case of `CCCC(=O)NCC(=O)NC1CC(C)(C)Cc2oc(C)cc21` (configuration not stated), the “Percent Effect” value was -3.424%.
With `CCOCCn1nc(C)cc1C(=O)N1CC[C@](C)(O)C(C)(C)C1` the “Percent Effect” value was 2.862%.
For `Cc1cc(C)n(CC(C)CNC(=O)CCc2ccco2)n1` (configuration not stated), the “Percent Effect” value was 10.87%.
With `CNC(=O)NC(=O)CN(C)C(c1cccnc1)c1ccc(F)cc1F` (configuration not stated) the “Percent Effect” value was -23.22%.
For `COc1cccc(N2CCN(C(=O)c3ccc(=O)n(C)c3)CC2)c1`, the “Percent Effect” value was -5.711%.
In the case of `CC(C)NC(=O)CC(C)NCc1cc(Cl)ccc1F` (configuration not stated), the “Percent Effect” value was 1.096%.
With `CC(C)c1nnc2n1CCN(C(=O)c1ccc3c(c1)COC3)C2` the “Percent Effect” value was 4.471%.
For `Cc1nc([C@@H]2C[C@H]3CN(Cc4scnc4C)C[C@H]3O2)no1`, the “Percent Effect” value was -8.778%.
In the case of `CCn1cc(C(=O)n2nc(C)cc2C)c(S(=O)(=O)N2CCCCC2)n1`, the “Percent Effect” value was -19.19%.
In the case of `Cc1nc(CSCCC(=O)NCCNC(=O)OC(C)(C)C)cs1`, the “Percent Effect” value was -7.243%.
With `CCCOC1CCCN(Cc2nc(-c3ccc(F)cc3F)oc2C)C1` (configuration not stated) the “Percent Effect” value was 11.6%.
`COc1ccccc1OCCNC(=O)NCc1nc(C)no1` was tested, and the “Percent Effect” value was -10.03%.
In the case of `CCc1nc(CN(C(C)=O)C2CCN(CCc3cccs3)C2)no1` (configuration not stated), the “Percent Effect” value was 109.6%.
With `CN(C)C(=O)CN1CCN(c2ccnc3c(F)ccc(F)c23)CC1` the “Percent Effect” value was 6.891%.
With `Cc1cc(-c2cnc(N3CCSCC3)nc2-c2ccc(C)s2)on1` the “Percent Effect” value was 126.2%.
With `COc1ccc(CN2CC[C@@]3(C2)[C@H](O)CN(C)S3(=O)=O)cc1F` the “Percent Effect” value was 137.9%.
With `Cc1ccc(NC2CCN(C(=O)COC3CCCC3)CC2)nn1` the “Percent Effect” value was 70.65%.
In the case of `O=S(=O)(N1CCOCC1)N1CCc2sccc2C1`, the “Percent Effect” value was 7.177%.
For `COc1cc(N2CCC3(CCN(Cc4csc(C)n4)C3=O)C2)ncn1.O=C(O)C(F)(F)F` (configuration not stated), the “Percent Effect” value was 173.5%.
With `Cc1cccc(C(C)(C)CNC(=O)CN(C)c2cnccn2)c1` the “Percent Effect” value was 2.301%.
With `Cc1cccc(C2CCCCN2C(=O)CCCS(C)(=O)=O)c1C` (configuration not stated) the “Percent Effect” value was -5.265%.
For `c1cnn(CC2CCN(c3nc(C4CC4)nc4c3CCNCC4)CC2)c1`, the “Percent Effect” value was 9.099%.
In the case of `CC(C)(NCc1cccc(C(N)=O)c1)c1ccc2c(c1)OCO2`, the “Percent Effect” value was 2.76%.
With `CN(Cc1cc2c(cc1OC(F)F)OCO2)Cc1nccn1C` the “Percent Effect” value was -0.8901%.
`O=C(Cn1nc(-c2cccs2)ccc1=O)N1CCCCCC1` was tested, and the “Percent Effect” value was 16.15%.
`CN(CCCNc1cc(N2CCCC2CO)ncn1)S(C)(=O)=O` (configuration not stated) was tested, and the “Percent Effect” value was -14.7%.
With `CC(C)NC(=O)[C@@H]1C[C@H](N)CN1C(=O)c1cc2c([nH]c1=O)CCCC2` the “Percent Effect” value was 1.783%.
With `Cc1ccc(CN2CCc3onc(C(=O)N4CCCC4)c3C2)o1.O=C(O)C(F)(F)F` the “Percent Effect” value was 105.8%.
`Cc1nn(C)c(Cl)c1C1CCCN1C(=O)c1cccn1C` (configuration not stated) was tested, and the “Percent Effect” value was 113.6%.
With `COC(=O)c1ccc(N2CCN(C(=O)CCCc3cn[nH]c3)CC2)cc1` the “Percent Effect” value was -14.7%.
For `O=C(Cc1cccc(F)c1)N1CCc2ncnc(NC3CC3)c2CC1.O=C(O)C(F)(F)F`, the “Percent Effect” value was 106%.
In the case of `COCCN1C(=O)CO[C@H]2CN(CCCc3ccccc3)C[C@H]21`, the “Percent Effect” value was -4.545%.
In the case of `CCC(C(=O)NCc1ccccn1)N(c1cccc(C)c1)S(C)(=O)=O` (configuration not stated), the “Percent Effect” value was 1.713%.
In the case of `Cc1cc(Cl)ccc1C(=O)N1C[C@H](C2CC2)[C@@H](N)C1`, the “Percent Effect” value was -41.17%.
With `COCC1CN(Cc2cc(C)on2)Cc2cn(CC3CCCC3)nc21.O=C(O)C(F)(F)F.O=C(O)C(F)(F)F` (configuration not stated) the “Percent Effect” value was 1.452%.
In the case of `O=C(NCC1CCOCC1)[C@@H]1CC[C@@H]2[C@@H](CCN2Cc2ccncc2)O1.O=C(O)C(F)(F)F.O=C(O)C(F)(F)F`, the “Percent Effect” value was 108.2%.
`CC(CNC(=O)CCc1ccccn1)c1ccsc1` (configuration not stated) was tested, and the “Percent Effect” value was 1.276%.
For `Cc1cccnc1N1CCN(Cc2cc(O)c3cccc(F)c3n2)CC1`, the “Percent Effect” value was -4.875%.
In the case of `COCc1noc(CCNc2nc(CC3CC3)nc3c2CCNCC3)n1`, the “Percent Effect” value was -2.883%.
For `CC(C)N1CCC(C(=O)N(C)C(C)c2ccon2)CC1` (configuration not stated), the “Percent Effect” value was -1.072%.
With `Cc1ccc(-c2nc(CC(=O)NCC3CCCOC3)cs2)o1` (configuration not stated) the “Percent Effect” value was 16.72%.
For `COCCO[C@H]1CCN(c2cc(OC)ncn2)[C@H]1Cc1cccnc1.O=C(O)C(F)(F)F`, the “Percent Effect” value was -7.888%.
For `Cc1ccc(Oc2ncccc2C(=O)O)c(C)c1`, the “Percent Effect” value was 113.8%.
With `CNc1cc(N2CCCC2CNCc2cnc(C)cn2)ncn1` (configuration not stated) the “Percent Effect” value was -4.576%.
`CC(Cn1ccnc1)NC(=O)C1(c2ccc(F)cc2)CC1` (configuration not stated) was tested, and the “Percent Effect” value was 6.075%.
In the case of `c1c[nH]c2nc(C3CCNC3)nc-2c1` (configuration not stated), the “Percent Effect” value was 89.57%.
In the case of `CCc1nc(CCNc2ncccc2S(N)(=O)=O)sc1C`, the “Percent Effect” value was -14.32%.
For `Cc1ccc(N2CCN(C(=O)C3CN(C)C(=O)N3)CC2=O)cc1` (configuration not stated), the “Percent Effect” value was 99.53%.
`Nc1nc2nc(C3CCCN(C(=O)c4cncs4)C3)ccc2s1` (configuration not stated) was tested, and the “Percent Effect” value was 108.5%.
For `CC(=O)N1CCCC(Cc2cncc(Br)c2)C1` (configuration not stated), the “Percent Effect” value was 130.8%.
For `CN(C)c1ncccc1NC(=O)COC1CCCC1`, the “Percent Effect” value was 0.222%.
`CCOCC1CN(S(=O)(=O)c2ccccc2)Cc2nccn2C1` (configuration not stated) was tested, and the “Percent Effect” value was 89.2%.
`Cc1csc(CCNC(=O)C2CCN(CC(N)=O)CC2)n1` was tested, and the “Percent Effect” value was -1.435%.
With `O[C@@H]1C[C@@H](c2nc(Cc3ccccc3)no2)N(Cc2ncc[nH]2)C1` the “Percent Effect” value was 0.9239%.
For `Cn1nc(CNC(=O)c2nc3ccccc3s2)c2c1CCOC2`, the “Percent Effect” value was -7.604%.
In the case of `CN(C)c1cccc(C(=O)N2C[C@H]3CC[C@@H]2CN(C(=O)C2CCC2)C3)c1`, the “Percent Effect” value was -25.57%.
With `O=C(NCCSc1cnn[nH]1)c1c[nH]nc1C1CCCCC1` the “Percent Effect” value was -9.483%.
With `Cn1ncc(NCc2cc(F)cc(F)c2)c(Cl)c1=O` the “Percent Effect” value was -8.673%.
With `Cc1csc(NC(=O)NCCCN2CCC(C(N)=O)CC2)n1` the “Percent Effect” value was 96.37%.
`O=C(Nc1ccnc2ccnn12)c1ccc(NC2CC2)nc1` was tested, and the “Percent Effect” value was -6.003%.
